The sample as a whole holds a higher share of hits than the screen did.
Shiga toxin inh = inhibitors of Shiga toxin in Vero cells; 290,000 compounds, 9.2% hits; AID 2315; inhibition, % at 38.7 µM; Vero cells, Shiga toxin protein synthesis inhibition reporter; in the data active means inhibition mostly above about 28%, no sharp cut-off; inactive means mostly below about 43%; further: 0% is about no effect
Vaccinia mCherry = vaccinia inhibition (mCherry reporter) | Vaccinia virus mCherry reporter infection, fluorescence | 310,000 compounds, 0.63% hits | Potency, µM (series often up to 36.5 µM), for inactives: at the top dose activity change, negative = inhibition, hits mostly inhibitors | AID 720579; calls by dose curve; tested in A549 cells; further: potency means the concentration at half of the fitted maximal effect; on the % scale 0 is the no-effect control and ±100 the full control effect; nearly all actives have a fitted effect of over 35% in size
Vaccinia Venus = inhibitors of vaccinia virus (Venus reporter); Potency, µM (series often up to 36.5 µM), for inactives: top-dose activity change, negative = inhibition, actives largely listed as inhibitors; Vaccinia virus Venus reporter expression, fluorescence; 330,000 compounds, 0.46% hits; calls by dose curve; tested in A549 cells; further: potency means the concentration at half of the fitted maximal effect; on the % scale 0 is the no-effect control and ±100 the full control effect; nearly all actives have a fitted effect of over 30% in size
CHX counter = affects cycloheximide protein synthesis inhibition readout, counter-screen | cell reporter, cycloheximide protein synthesis inhibition counterscreen | max response, % | 300,000 compounds, 12% hits | AID 2314; in the data active means max response mostly above about 13%, no sharp cut-off; inactive means mostly below about 14%; further: read at 38.3 µM for the half of the compounds with a filed dose; 0% is about no effect
MARV entry inh = blocks Marburg virus binding to or entry into cells. Marburg virus pseudotyped entry inhibition, cell reporter. Potency, µM (titrated, usually from 37.8 µM), for inactives: at the top dose activity change, negative = inhibition, usual class: inhibitors. 300,000 compounds, 1.8% hits. AID 540276; calls by dose curve; tested in HEK293 cells; further: potency means the concentration at half of the fitted maximal effect; on the % scale 0 is the no-effect control and ±100 the full control effect
Lassa entry inh = inhibitors of Lassa virus binding or cell entry | Lassa virus pseudotype entry inhibition, cell reporter | Potency, µM (titrated, usually from 37.9 µM), inactives show top-dose activity change, negative = inhibition, most hits filed as inhibitors | 300,000 compounds, 1.2% hits | AID 540256; calls by dose curve; tested in HEK293 cells; further: potency means the concentration at half of the fitted maximal effect; on the % scale 0 is the no-effect control and ±100 the full control effect; nearly all actives have a fitted effect of over 50% in size
Active calls of the source: *; i = inactive; ? = inconclusive; . = not tested or not shown; [ ] = remark or other dose.

SMILES | Shiga toxin inh | Vaccinia mCherry | Vaccinia Venus | CHX counter | MARV entry inh | Lassa entry inh
COc1ccc(-c2noc(-c3ccc(N4CCC(C)CC4)c([N+](=O)[O-])c3)n2)cc1OC | . | -3% | -7% | . | -11%[46.1 µM] | -10%[46.1 µM]
COc1cc(=O)n2c(c1C(=O)NCc1ccco1)CCN(C(=O)c1cccnc1SC)CC2 | . | -4% | 2% | . | . | .
COc1cc2ccc(-c3ccc4ccccc4n3)cc2cc1OC | . | i | -7% | . | . | .
CCCC(=O)Nc1nnc(/C=C/c2ccc(OC)cc2)s1 | 21 | -20% | -20% | 19* | 6%[46.1 µM] | 1%
CN(C)C(=S)N=Nc1[nH]c2ccccc2c1O | 66* | . | . | 39* | . | .
Cc1ccc(-n2cc(-c3ccccc3)[nH]c2=O)cc1F | 115* | . | -21% | 46* | 53% | -9%
CC1=C(C(=O)Nc2ccc(C)cc2C)C(c2ccc(C(C)C)cc2)n2nc(C(F)(F)F)nc2N1 (stereo unspecified) | . | -26%[7.34 µM] | -9%[7.34 µM] | . | -9%[46.1 µM] | 7%[46.1 µM]
Cc1ccc(NC(=O)COC(=O)Cc2cccs2)c(Br)c1 | 29 | -9% | -19% | 16 | 10% | 12%
CCC(=O)Nc1ccc(-c2ccc(N3CCC(C)CC3)nn2)cc1 | 76* | . | . | 29* | . | .
Cc1ccc(CCNC(=O)c2cccc(Nc3nc4ccccc4nc3-n3nc(C)cc3C)c2)cc1 | . | -7% | -15% | . | 5%[46.1 µM] | 1%[46.1 µM]
COc1ccc(-c2ccc(-c3noc(-c4ccco4)n3)c(OC)n2)cc1 | 51* | -30% | ? | 23* | ? | 14%
COc1ccc(-c2cc(C(=O)N3CCN(c4ccccc4O)CC3)c3ccccc3n2)cc1OC | 20 | ? | ? | 7 | ? | ?
O=c1oc2ccccc2c2oc3cc(O)c(O)cc3c12 | 26* | ? | -29% | 24* | 8% | ?
COc1ccc(/C=N/Nc2cc(N3CCCC3)nc(N3CCCC3)n2)cc1 | 21 | ? | ? | 18 | ? | 3.2µM*
CCOC(=O)C1CCN(Cc2ccccn2)CC1 | -1 | . | . | -2 | . | .
CC(C)Cn1c(=O)c(C(=O)Nc2ccccc2S(N)(=O)=O)c(O)c2ccccc21 | 11 | ? | ? | 8 | -28% | -2%
COc1ccc(C(=O)O/N=C2\CCCc3nonc32)cc1 | -3 | i | -16% | -1 | 7% | 12%
CC(C)(C)NC(=O)CN(C(=O)C1CSC(=O)C1)c1ccccc1F (stereo unspecified) | -7 | -2% | -10% | -3 | -9%[46.1 µM] | 1%[46.1 µM]
CCOCCc1nnc(NC(=O)C(=O)c2cc(C)n(-c3cccc(Cl)c3)c2C)s1 | . | -7% | -5% | . | 1%[46.1 µM] | -5%[46.1 µM]
CSC(=Nc1ccccc1)N=C(SCc1ccccc1)N(C)C | . | ? | ? | . | ? | 13µM*
CCCc1nn2c(=O)cc(COc3ccc(/C=C(\C#N)C(=O)Nc4ccccc4)cc3)nc2s1 | . | -9% | 3% | . | 5%[46.1 µM] | 12%[46.1 µM]
O=C(Nc1ccccc1C(=O)N1CCCCC1)c1nsc2ccccc12 | . | -3% | -16% | . | . | 5%[46.1 µM]
N/C(=N\OC(=O)COc1ccc(Br)cc1)c1ccncc1 | 19 | i | -14% | -3 | 21% | 0%
O=C1C(C=NCCCN2CCCC2=O)=C(O)c2ccccc21 | 102* | . | . | 40* | -19% | -23%
C=C1CCN(C(CC(C)C)C(=O)O)S(=O)(=O)c2ccccc21 (stereo unspecified) | -4 | . | . | 6 | . | .
SMILES | Shiga toxin inh | Vaccinia mCherry | Vaccinia Venus | CHX counter | MARV entry inh | Lassa entry inh
CCCN(CC(=O)Nc1ccc(F)c(F)c1F)C(=O)c1ccc2c(=O)n3c(nc2c1)CCC3 | . | i | -16% | . | -7% | 1%
O=C(NC1C(=O)NNC1c1ccc(Cl)cc1)c1ccc(F)cc1 (stereo unspecified) | -2 | . | . | 2 | . | .
COc1ccccc1C(C)Nc1nc(-c2cccnc2)nc2ccccc12 (stereo unspecified) | -7 | -5% | -21% | -4 | ? | -9%
CC1CCCN(c2ccc(C(=O)Nc3ccc4c(c3)OCO4)cc2[N+](=O)[O-])C1 (stereo unspecified) | -41 | -12% | ? | 17* | ? | ?
COc1ccccc1CNC(=O)C(=O)NCC1OCCCN1S(=O)(=O)c1cccs1 (stereo unspecified) | 12 | -16% | -10% | -3 | -1%[46.1 µM] | -6%[46.1 µM]
COc1ccccc1N1CCN(c2nc3c(S(=O)(=O)c4ccccc4)nnn3c3ccc(Cl)cc23)CC1 | . | -17% | -17% | . | 16%[46.1 µM] | .
Cc1ccc2oc(C(=O)N(C)Cc3ccon3)c(C)c2c1 | 47* | . | . | 54* | . | .
Cc1ccccc1NC(=O)CCN1CCN(C)CC1 | -6 | . | . | 1 | . | .
O=C(Cc1ccccc1)N/N=C/c1cc2c(cc1Cl)OCO2 | 85* | -7% | -18% | 35* | -24% | -16%
Cc1nc2ccccc2c2oc(C(=O)N3CCCC(C)C3)cc12 (stereo unspecified) | 13 | . | . | 15* | . | .
Nc1nc(N)c2cc(Sc3cccc(C(F)(F)F)c3)ccc2n1 | . | 7.1µM* | 5µM* | . | . | .
O=C(Nc1ccccc1)c1cc2ccccc2c(=O)s1 | 36* | -6% | -3% | 41* | -2% | 1%
Cn1ccsc1=NC(=O)c1ccc(Cl)cc1 | 113* | -5% | -11% | 39* | ? | 12%
CCN(CC)S(=O)(=O)c1ccc(N2CCOCC2)c(NC(=O)c2cccc3ccccc23)c1 | -5 | -15% | -15% | -4 | -29% | ?
COC(=O)c1c(C)[nH]c(C(=O)C(Cc2ccccc2)N(C)C)c1C (stereo unspecified) | 96* | 0% | -16% | 26* | 12% | 29%
COc1cccc(C2(O)CC(C(F)(F)F)=NN2C(=O)c2ccccn2)c1 (stereo unspecified) | 65* | -20% | -16% | 38* | ? | ?
S=C(NCc1ccc(Cl)cc1)Nc1ccncc1 | -31 | . | . | -2 | . | .
Cc1cccc(NC(=O)Nc2cnccn2)c1 | 40 | . | . | 18 | . | .
O=C(OCn1ncc(Cl)c(Cl)c1=O)c1ccc(F)cc1 | -24 | . | . | -8 | -1% | .
O=C1CC(c2ccc3c(c2)OCCO3)Oc2ccccc21 (stereo unspecified) | 80* | i[7.34 µM] | -2%[7.34 µM] | 52* | . | .
Cc1ccc2[nH]c(CNC(=O)c3ccccc3F)cc2c1 | 51 | -6% | 1% | 29* | ? | ?
O=C(N/N=C/C=C/c1ccccc1)c1ccccc1Br | 41 | -19% | -3% | 26* | -1% | 0%
CCOc1ccc2nc(SCC(=O)NC(=O)NCc3ccco3)sc2c1 | 2 | . | -24% | 3 | -23% | ?
Cc1ccc(C(=O)Cn2nnc3ccccc32)cc1 | 66* | . | 2% | 38* | ? | 10%
CC(=O)Nc1ccc(NC(=O)CCn2cnnn2)cc1 | 11 | -8% | 3% | -2 | -1%[46.1 µM] | .

Screens from PubChem.
